# Data: the supplement of paper PMC3334620
# Over roughly 33,000 sequences, “E-score (-0.5 to 0.5)” has its median near -0.056; the highest 2% begin near 0.38. The full list was thinned out, with the highest values kept by preference.
# Molecular target: Stb4 (UniProt P50104)
# Assay: PBM E-score (8-mer binding enrichment) (E-score (-0.5 to 0.5)); higher = stronger / more preferred TF binding
# Conditions: protein concentration: 200 nM; construct: GST-DNA-binding domain
# Protocol: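 Universal 'all 10-mer' protein binding microarrays (Agilent AMADID 015681) probed with GST-tagged S. cerevisiae TFs (full-length or DBD) made by in vitro transcription/translation (PURExpress), about 100-200 nM. Bound TF was detected with fluorescent anti-GST. Each ungapped 8-mer (which stands for itself and its reverse complement) is scored by the PBM enrichment score (E-score), a modified Wilcoxon-Mann-Whitney statistic from -0.5 to +0.5, computed with the Universal PBM Analysis Suite. Scale: above 0.35 generally sequence-specific binding.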
# Chain of UniProt P50104 (P50104 whole entry): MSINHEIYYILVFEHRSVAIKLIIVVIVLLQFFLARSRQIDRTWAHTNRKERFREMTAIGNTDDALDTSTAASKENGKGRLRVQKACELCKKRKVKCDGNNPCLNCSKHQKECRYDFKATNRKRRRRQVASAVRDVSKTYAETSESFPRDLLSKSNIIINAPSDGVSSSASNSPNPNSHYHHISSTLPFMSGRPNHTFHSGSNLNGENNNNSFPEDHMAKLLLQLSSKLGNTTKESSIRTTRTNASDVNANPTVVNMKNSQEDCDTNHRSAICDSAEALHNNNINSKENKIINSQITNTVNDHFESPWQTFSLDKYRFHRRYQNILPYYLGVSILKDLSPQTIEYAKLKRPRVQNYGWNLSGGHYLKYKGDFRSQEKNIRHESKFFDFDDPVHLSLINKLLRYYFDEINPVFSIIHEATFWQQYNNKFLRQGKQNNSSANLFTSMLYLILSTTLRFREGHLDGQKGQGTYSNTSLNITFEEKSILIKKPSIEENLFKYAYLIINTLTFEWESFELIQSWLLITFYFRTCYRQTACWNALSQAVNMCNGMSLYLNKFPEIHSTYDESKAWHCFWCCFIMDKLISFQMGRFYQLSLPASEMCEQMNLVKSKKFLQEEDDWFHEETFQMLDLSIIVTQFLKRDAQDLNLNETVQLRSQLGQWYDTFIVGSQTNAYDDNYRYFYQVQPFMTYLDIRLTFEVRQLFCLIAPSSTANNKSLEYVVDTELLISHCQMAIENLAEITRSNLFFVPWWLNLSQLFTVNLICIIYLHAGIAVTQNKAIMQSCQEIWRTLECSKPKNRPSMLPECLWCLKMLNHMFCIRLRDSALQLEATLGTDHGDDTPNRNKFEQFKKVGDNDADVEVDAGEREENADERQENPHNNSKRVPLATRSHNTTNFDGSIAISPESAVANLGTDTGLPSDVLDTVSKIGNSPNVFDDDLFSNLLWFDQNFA
row,Sequence,PBM E-score
1,CTCGAGAG,-0.201
2,CCCGCTTA,0.0362
3,CGCTCGTC,-0.19
4,ATACCCGA,0.476
5,GCCTTCAA,-0.13
6,CCGAATAA,0.381
7,ACGAGTTC,-0.00258
8,AAGTCTTC,-0.108
9,CCTCTGGC,0.0427
10,CTTCCCGC,0.2
11,GACCCATC,0.0784
12,ACCGCAGG,0.0861
13,ATCGGGGA,0.243
14,GGCGGATA,0.374
15,CGGATAAC,0.452
16,CGCGGCGC,0.106
17,ATCCGGTA,0.322
18,CATTCGGG,0.343
19,GATCTTCC,0.285
20,GTGGTGAA,0.0732
21,ATGATCCG,0.397
22,ACGAAGAG,-0.117
23,CACCTCCA,-0.167
24,GGGAAGAA,0.0883
25,CACCCAAA,-0.0471

row,Sequence,PBM E-score
1,CCGACGCC,0.343
2,CGAGACGC,0.14
3,AAATTGTG,-0.295
4,CGATCCGA,0.475
5,CGCCACGC,-0.108
6,CTAACGTA,-0.201
7,AGGAATTA,0.0103
8,CCCCCGGA,0.176
9,ATTGGATC,-0.0271
10,ATCTCGCG,-0.0115
11,CCGGATCC,0.395
12,GTAACCTA,0.0635
13,TCATCCGA,0.473
14,CGGAAATA,0.429
15,ACGGAAGG,0.313
16,CTTGACGA,-0.0253
17,GCTTCCGA,0.473
18,CCGGAAAC,0.394
19,GAGTCGGA,0.387
20,AAGGGTTC,-0.14
21,GGGGAAGA,-0.186
22,CACCTACG,0.0326
23,TCAGCCGA,0.385
24,AGTCGGAT,0.429
25,CATACGGG,0.152

row,Sequence,PBM E-score
1,CTACGCCA,-0.271
2,GCCGGAAA,0.401
3,CCTTCGGA,0.474
4,AGTTCCGA,0.474
5,AACCAAGC,-0.109
6,TCTCGGAA,0.479
7,ATAGCGTC,-0.209
8,CGGGAAGA,0.401
9,GCGAGGGA,-0.129
10,AACCGCGG,0.291
11,CGGAAAAG,0.373
12,AAGCTCGC,-0.0388
13,CTATCGGC,0.26
14,CGGGTATA,0.418
15,CAAAATAC,-0.00837
16,ACCGGACT,0.252
17,ATTGGCTG,-0.167
18,GCGCGACC,-0.0286
19,GGACATAC,0.0378
20,CCCCGAGC,0.371
21,CATTTTGA,-0.162
22,CACCCGGA,0.358
23,GTCGAGAA,-0.277
24,CTCACTTC,-0.141
25,CGCGGGAG,0.172

row,Sequence,PBM E-score
1,CAGAGTGA,-0.0625
2,GCGCCGCA,0.0423
3,CCATTGGA,-0.213
4,ACCCCTAT,-0.143
5,CACAACCC,-0.0519
6,GACGGAGA,0.187
7,ACCTCGTC,-0.0708
8,ACAGCCGA,0.383
9,AGCTCGGA,0.454
10,GCGAGGCC,-0.243
11,CGCGAGCC,0.143
12,CCCGAGGA,0.388
13,AACGACGT,-0.166
14,CGCTCCCA,-0.0934
15,AACGGGTC,0.156
16,ACGGCTAG,0.12
17,ACCTGCAC,-0.0938
18,CACTAAAC,-0.0976
19,ACCCGGAG,0.373
20,ATCTCGGC,0.442
21,TAGTTTGA,-0.121
22,ACCGAATA,0.215
23,ACGGATAG,0.381
24,ACGAAAAA,-0.189
25,CGTCCCAA,-0.155

row,Sequence,PBM E-score
1,ATAGTCGC,-0.076
2,CACCTCGA,-0.0678
3,GACGAGCC,-0.0685
4,CCCTTTTA,-0.172
5,TAAATGGA,-0.104
6,TCCGAGCA,0.458
7,CGCGGAAA,0.316
8,CTCGACAC,-0.144
9,CGATTTGA,-0.0548
10,GACCTGCC,0.0159
11,ACAGACCT,0.00106
12,AGAGTTAC,-0.165
13,CGCTCGCC,-0.0544
14,GCGAGCAC,-0.135
15,CTCGGCAA,0.458
16,GAGAAATC,0.0628
17,GAATACCC,0.341
18,CCCGAAGC,0.371
19,AGTCGGAG,0.226
20,CCGGATAA,0.452
21,ATTCCCGA,0.451
22,AACGGCAT,0.232
23,GCTAAGCA,-0.217
24,ACTTATCT,-0.211
25,ACGCTGAG,-0.29

row,Sequence,PBM E-score
1,ACAACGGC,0.108
2,AAGTGCGG,0.226
3,AGGATCCT,-0.218
4,GGGAATAA,0.233
5,CACGCATG,-0.209
6,ACAATCTG,-0.064
7,GCGTCGTA,0.0854
8,ATCTCTAA,0.0304
9,ATTACACA,-0.13
10,ACTCCTCT,-0.061
11,ACATATCT,-0.0348
12,CTCCGGAC,0.285
13,TACATCCA,-0.202
14,CCGGTCCG,0.389
15,CAACCGAA,0.289
16,TAGGATAA,-0.0915
17,ACTTCGGC,0.392
18,CGGCGATA,0.277
19,AGTATCAT,0.0471
20,ACCGAAAA,0.337
21,GAAACAGA,-0.0644
22,GATCCGAA,0.482
23,CGATCCGC,0.325
24,CGCCTGCC,-0.0366
25,AACCGATA,0.227

row,Sequence,PBM E-score
1,AGGGTAGA,-0.166
2,GCTTTCAC,-0.148
3,CAGGAAAA,-0.0586
4,AACTTGGC,-0.109
5,CCCGAAAC,0.339
6,CCCCGACG,0.277
7,ACTTCGAA,-0.167
8,ACGGGAGA,0.12
9,AATCGGTA,0.205
10,AGGCAGAC,-0.1
11,TCGCGTAA,0.0292
12,GGTTCGGA,0.442
13,AGGTCCGA,0.304
14,CCGGAACC,0.41
15,CTCGGCAG,0.444
16,GAAGCCCA,-0.1
17,ATTTCCGG,0.426
18,CCGAGTTC,0.396
19,GAAGGCGA,-0.051
20,GGATCACA,0.228
21,CAGCCGCG,0.151
22,CGATCGGA,0.322
23,CACGGCAG,0.137
24,CAACCACC,0.0572
25,GTTCCGCA,0.293

row,Sequence,PBM E-score
1,ATGTGAGA,-0.03
2,AACTCGCA,-0.278
3,CGAGCACC,0.204
4,ATGGGTGG,-0.0789
5,AACCCGAC,0.324
6,TCTTCGCA,-0.0992
7,GAAATAGC,0.0755
8,CAGAGAAA,-0.173
9,AAATTGCG,0.114
10,CACCTGAG,-0.337
11,CCCTCTAA,-0.182
12,CGAACCGA,0.397
13,GATCCCAC,-0.00608
14,AGTTCGGG,0.426
15,CTCAGATA,-0.00864
16,AATATCCG,0.452
17,AGCCGTAT,0.0974
18,CGATTCTC,0.0534
19,AGCCGATC,0.313
20,ACGAGCCC,-0.198
21,CACCGTCA,-0.13
22,AGGATAAG,-0.0142
23,ATCCGGAT,0.459
24,AACTGTGC,-0.157
25,CTCGGAGA,0.406

row,Sequence,PBM E-score
1,CCCATTCA,-0.0249
2,GATAGTTA,0.0424
3,CTTCGGGC,0.291
4,CTCCCGAC,0.33
5,AAGACTCC,-0.0274
6,CCCTTACA,-0.0902
7,GAAACGTC,0.0218
8,CATTTAGA,-0.00372
9,GGGAAGTA,0.184
10,GACCGCGA,0.0256
11,GATCGGAA,0.425
12,ATCGGCGC,0.205
13,GCCGGAAC,0.428
14,TACCCGGA,0.415
15,GGGAACGA,0.0562
16,ACGAGGCC,-0.0545
17,GGAGGATA,-0.0736
18,AATTCAAC,0.015
19,GCCCACGC,-0.168
20,TCCGAGGA,0.453
21,AGCTCGTA,-0.189
22,AAGTCGGG,0.306
23,AGATATGA,-0.0877
24,AAGCTCGG,0.439
25,GTCGGAGA,0.294

row,Sequence,PBM E-score
1,ATATTGGA,-0.0099
2,AGGGTATA,-0.029
3,AGTCCCCA,-0.364
4,CCGGCCGA,0.356
5,TCGGAAGA,0.455
6,AACTCATA,0.148
7,CCGGCACG,0.293
8,ATACCCCG,0.205
9,AATCCGCA,0.157
10,ACGGATAT,0.407
11,ACGGCAGA,0.156
12,AGCCGGCA,0.316
13,AGGAACGC,-0.097
14,CCTCCACC,-0.0886
15,CCGGATGC,0.396
16,ACGCTCGC,-0.227
17,GCTTCGTA,-0.25
18,ATCGGAGC,0.282
19,GTGTAAAA,-0.0759
20,GTTTCGTA,0.128
21,CGCCGAGC,0.39
22,CACCCGAG,0.448
23,CGAGTCTC,0.0605
24,CTCGCGAG,-0.0385
25,GTCCCGAA,0.406

row,Sequence,PBM E-score
1,GAGTACTC,-0.00922
2,CGTTCCCC,-0.014
3,GGGTTTAA,0.0372
4,GTCTAGAC,-0.342
5,TCGGCACA,0.441
6,GCTCGGCA,0.443
7,TGGGTAAA,-0.0511
8,CTATCCGC,0.396
9,GTCGGGGA,0.225
10,ATTAACCC,0.212
11,ATATCCTA,-0.0944
12,TGCGAGAA,-0.132
13,CTTCTTTA,-0.0675
14,AACTTCCG,0.451
15,CCTCGAAC,-0.249
16,TTCGGAAA,0.474
17,GGGCCGCA,0.134
18,ACCCAATG,-0.174
19,CAGCATCC,0.121
20,ACTTTTCG,0.0867
21,CGGGCGAA,0.158
22,AGGCTAGC,-0.217
23,AGTCTCGA,-0.0187
24,ACCCGGGA,0.378
25,AAGCCAAG,-0.0879

row,Sequence,PBM E-score
1,GCGAGAAA,-0.00939
2,CGTGGCAC,-0.178
3,CTCGGGAC,0.45
4,TCAGGGCA,-0.18
5,AGAGTGTA,-0.094
6,GCGAGGCA,0.0697
7,GGCCGAAA,0.319
8,ATCAAATG,0.129
9,AATCTACA,-0.0631
10,CGGATGGC,0.347
11,AATCGGGC,0.159
12,GTCGGTTA,0.343
13,AACAACTT,-0.165
14,AATATAAC,0.109
15,TCATTGCA,-0.328
16,ACTATACG,0.00583
17,GTTCCTTA,0.0117
18,CCAAACTC,-0.0175
19,ATACATGA,-0.212
20,CCCGAAGA,0.403
21,CTCCCGAA,0.43
22,AATAACTC,-0.0405
23,GGGTCTCA,8e-05
24,AGGTTCAT,-0.128
25,AATGTGAT,-0.15

row,Sequence,PBM E-score
1,AATCAATC,0.055
2,GAGCCGGA,0.348
3,CCGAGAAG,0.386
4,CGTCGGAC,0.269
5,CTTCCGAA,0.479
6,GTCCGAGA,0.378
7,CTGCCAAC,-0.1
8,AAGCAAAC,-0.0582
9,CCATAGCC,0.0889
10,CCAGTAAA,-0.0636
11,ATCGGGTA,0.419
12,CCACCCGA,0.379
13,GGATTCCA,0.13
14,ACTCCGAA,0.385
15,CGTGCCGC,0.0918
16,AGAATGGC,-0.0824
17,AACCTCGT,-0.062
18,ACACCCGG,0.331
19,ACCGAGGA,0.323
20,CCGAAAGG,0.363
21,CTAGGAAC,-0.00703
22,CAGGAGTC,-0.0625
23,GCGAAAAC,-0.154
24,ATGTTCGG,0.392
25,CGAGCTAC,0.0965

row,Sequence,PBM E-score
1,GAAGTAGA,-0.0217
2,CGCGAAGA,0.112
3,CGAACGGA,0.327
4,CGCATCCG,0.408
5,CCGGCACA,0.307
6,CGGATAAA,0.465
7,TCGGGTAA,0.464
8,GAAGCCGA,0.401
9,CCGCCAAG,-0.059
10,GACCTGGA,-0.196
11,ACGAATAC,-0.0867
12,ACGAGCTA,-0.221
13,ACGAACGC,-0.15
14,ACCTCTAC,-0.0322
15,GTGCCAAA,-0.0603
16,AGTCCCGA,0.389
17,CATCCAAA,-0.2
18,GTCCGGAC,0.283
19,AGCCCGAA,0.264
